From the supplement of paper PMC11150407 come the findings set out here.

One may read the cell viability as a read-out of living cells in per cent, often relative to untreated cells.

Structures can show the parent of a compound that is named as a salt. Among all 2,100 compounds or so, about 180 (8.6%) showed an effect of 50% or more. The sample holds strong results, similar compounds and a random draw of the others, so the mix is not that of the screen.

The test system of this experiment is MOLM1 and UCSD/AML1 (averaged). The experiment can be described thus: cell viability relative to DMSO control (POC); higher = less growth inhibition. Conditions: 1 µM; 72 h. As for the experimental part:
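Primary viability screen in the 3q26 EVI1-high AML cell lines MOLM1 and UCSD/AML1 (1.5e3 cells/well, 384-well), compounds at 1 uM for 72 h. ATP CellTiter-Glo read-out given as percent of viable cells over DMSO control (POC), averaged over duplicates. DMSO was the negative control and 5 uM etoposide the positive control. This mapping covers the MicroSource Spectrum and Selleck anticancer libraries (drug names).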
As to `C=CCSCC=C`, the cell viability was determined as 97.3%. Consider `CCCc1cc(OC)c2c(c1)OCO2`, for which the cell viability was determined as 90.2%. As to `C[C@H](NC(=O)Cc1cc(F)cc(F)c1)C(=O)N[C@@H]1C(=O)N(C)c2ccccc2-c2ccccc21`, the cell viability was determined as 101%. Consider `COC1=C(OC)C(=O)C(C/C=C(\C)CC/C=C(\C)CC/C=C(\C)CC/C=C(/C)CC/C=C(\C)CC/C=C(\C)CC/C=C(\C)CC/C=C(\C)CC/C=C(\C)CCC=C(C)C)=C(C)C1=O`, for which the cell viability was 85.7%. The result for `COc1c(C)c2c(c(O)c1C/C=C(\C)CCC(=O)OCCN1CCOCC1)C(=O)OC2` [Mycophenolate mofetil (CellCept)] reads 53%; that for `COc1c(C)c2c(c(O)c1C/C=C(\C)CCC(=O)O)C(=O)OC2`, 44%. For the compound `COc1c(C)c2c(c(O)c1C/C=C(\C)CCC(=O)O)C(=O)OC2` [Mycophenolic (Mycophenolate)], the cell viability was found to be 42.4%. The result for `C=C[C@@]1(C)CC(=O)[C@@]2(O)[C@](C)(O1)[C@@H](O)[C@@H](O)C1C(C)(C)CC[C@H](O)[C@@]12C` (some centres undefined) reads 98.8%; that for `COc1ccc(C(=O)O)c(O)c1OC`, 97.8%. Then `COc1ccc([C@H]2COc3c(ccc(O)c3OC)C2)c(OC)c1O`, with 116%; and `CC(C=CC(=O)NO)=CC(C)C(=O)c1ccc(N(C)C)cc1` (centres undefined) [Trichostatin A (TSA)], with 1.52%; and `O=C(Cn1ccnc1[N+](=O)[O-])NCCO`, with 94.5%. Then `Cc1csc(-c2nnc(Nc3ccc(Oc4ncccc4-c4ccnc(N)n4)cc3)c3ccccc23)c1`, with 51.5%; and `CN(C)c1ccc(C(=C2C=CC(=[N+](C)C)C=C2)c2ccc(N(C)C)cc2)cc1`, with 0.942%. With `N=C1C=CC(=C(c2ccc(N)cc2)c2ccc(N)cc2)C=C1`, the cell viability worked out at 82.5%. The result for `CCCCCCCCCCCCCc1ccco1` reads 97.1%; that for `C[C@H](CCC(=O)O)[C@H]1CC[C@H]2[C@@H]3CC[C@@H]4CCCC[C@]4(C)[C@H]3CC[C@]12C`, 98.9%; that for `C[C@@H]1O[C@@H](O[C@H]2[C@H](O[C@H]3CC[C@@]4(C)[C@@H](CC[C@]5(C)[C@@H]4CC=C4[C@@H]6CC(C)(C)CC[C@]6(C(=O)O[C@@H]6O[C@H](CO[C@@H]7O[C@H](CO)[C@@H](O[C@@H]8O[C@@H](C)[C@H](O)[C@@H](O)[C@H]8O)[C@H](O)[C@H]7O)[C@@H](O)[C@H](O)[C@H]6O)CC[C@]45C)[C@]3(C)CO)OC[C@H](O)[C@@H]2O)[C@H](O)[C@H](O)[C@H]1O`, 89.5%. The result for `COCC[n+]1c2c(n(Cc3cnccn3)c1C)C(=O)c1ccccc1C2=O` [YM155 (Sepantronium Bromide)] reads 3.93%; that for `CC(C)CCC[C@@H](C)[C@H]1CC[C@H]2[C@@H]3CC=C4CC(=O)CC[C@]4(C)[C@H]3CC[C@]12C`, 87.5%. Regarding `COC(=O)c1c(OC)cc2c(c1C)Oc1c(Cl)c(O)c(Cl)c(C)c1C(=O)O2`, the cell viability was 107%. Then `OC(Cn1cncn1)(Cn1cncn1)c1ccc(F)cc1F`, with 95.1%.

With `Cc1c(NC(=O)OC[C@@H]2COCCN2)cn2ncnc(Nc3ccc4c(cnn4Cc4cccc(F)c4)c3)c12`, the cell viability is 119%. The result for `C=C1C2CC[C@@]3(C)[C@H](c4ccoc4)OC(=O)C[C@]13O[C@H]1CC(=O)C(C)(C)[C@H](C(O)C(=O)OC)[C@@]21C` (some centres undefined) reads 99.4%. Then `CC(C)C[C@H](NC(=O)CNC(=O)c1cc(Cl)ccc1Cl)B1OC(=O)C(CC(=O)O)(CC(=O)O)O1`, with 1.16%.

On to `O=C(CNC(=O)c1ccc(Cl)cc1)NO`, for which the cell viability is 107%. In the case of `CC(C)C[C@H](NC(=O)CNC(=O)c1cc(Cl)ccc1Cl)B(O)O` [Ixazomib (MLN2238)], the cell viability turned out to be 1.39%. Then `CC(=O)Oc1ccc2c(c1)CC[C@@H]1[C@@H]2CC[C@]2(C)[C@@H](OC(C)=O)CC[C@@H]12`, with 87.5%. Consider `O=C(O)Cc1cc(I)c(Oc2cc(I)c(O)c(I)c2)c(I)c1`, for which the cell viability stood at 97.8%. Then `CC(=O)O[C@@H]1C[C@H]2C(C)(C)C(=O)C=C[C@]2(C)[C@H]2CC[C@@]3(C)[C@H](c4ccoc4)OC(=O)[C@H]4O[C@]43[C@@]21C`, with 82.8%; and `COC1(C)CCC2OC2(C)CCC2C1CC2(C)C` (centres undefined), with 102%; and `CC(C)=CCC[C@](C)(O)C1CC=C(C)CC1` (some centres undefined), with 105%. The result for `COc1cc2nccc(Oc3ccc(NC(=O)Nc4cc(C)on4)c(Cl)c3)c2cc1OC` [Tivozanib (AV-951)] reads 31.8%; that for `COc1cc2nccc(Oc3ccc(NC(=O)NC4CC4)c(Cl)c3)c2cc1C(N)=O` [E7080 (Lenvatinib)], 58%; that for `O=C(Oc1cc(O)cc2c1C[C@@H](OC(=O)c1cc(O)c(O)c(O)c1)[C@@H](c1cc(O)c(O)c(O)c1)O2)c1cc(O)c(O)c(O)c1`, 104%.

Turning to `Cc1cc(O)c(C=O)c2c1C(=O)Oc1c(COC(=O)/C=C/C(=O)O)c(O)c(C(=O)O)c(C)c1O2`, the cell viability came out at 104%. Take `Cc1ccc2c(=O)c3cccc(CC(=O)O)c3oc2c1C`: the cell viability was found to be 99.8%. Take `Cc1coc2c1C(=O)C(=O)c1c-2ccc2c1CCCC2(C)C`: the cell viability stood at 118%. The result for `C=CC(C1=CC(=O)C=CC1=O)c1ccccc1` (centres undefined) reads 103%. Then `C=CC(C1=CC(=O)C(OC)=CC1=O)c1ccccc1` (centres undefined), with 79.2%; and `C=C[C@@H](C1=CC(=O)C(OC)=C(OC)C1=O)c1ccccc1`, with 8.05%. The result for `CC1=C2C(O)C(=O)OC3CC4C(C)(C)C(=O)C=C[C@]4(C)C(CC1)[C@]23C` (some centres undefined) reads 89.3%; that for `CCCS(=O)(=O)Nc1ccc(F)c(C(=O)c2c[nH]c3ncc(-c4ccc(Cl)cc4)cc23)c1F` [Vemurafenib (PLX4032)], 114%; that for `COc1ncc(-c2ccc3nccc(-c4ccnnc4)c3c2)cc1NS(=O)(=O)c1ccc(F)cc1F`, 12.4%. With `COc1ccc2c(C)cc(=O)oc2c1`, the cell viability was 110%.

`COC(=O)CC1C(C)(C)C(OC(C)=O)[C@@H]2[C@@H](OC(C)=O)[C@]34O[C@@]2(O)[C@]1(C)C3CC[C@]1(C)C4=CC(=O)O[C@H]1c1ccoc1` (some centres undefined): the cell viability was 83.6%. Then `O=C(NOCC1CC1)c1ccc(F)c(F)c1Nc1ccc(I)cc1Cl`, with 33.2%. Consider `O=C(NOC[C@H](O)CO)c1ccc(F)c(F)c1Nc1ccc(I)cc1F`, for which the cell viability came to 49.5%. Then `O=C(OCC(O)CO)c1ccccc1Nc1ccnc2cc(Cl)ccc12` (centres undefined), with 104%; and `NC(C(=O)O)C(O)C(=O)O` (stereo not drawn) [d,l-threo-3-HYDROXYASPARTIC ACID], with 129%; and `CC(=O)OC1CCC2(C)C(=CCC3C2CCC2(C)C(C(C)CCCC(C)C)CCC32)C1` (centres undefined), with 97.3%. Then `COc1cc(O)cc(OC)c1OC`, with 95.9%; and `COC(=O)/C(=C1/OC(=O)C(c2ccccc2)=C1O)c1ccccc1`, with 102%. The result for `Cc1cc(Nc2cc(N3CCN(C)CC3)nc(/C=C/c3ccccc3)n2)n[nH]1` reads 19.9%; that for `Cc1cc(Nc2cc(N3CCN(C)CC3)nc(Sc3ccc(NC(=O)C4CC4)cc3)n2)n[nH]1` [VX-680 (MK-0457, Tozasertib)], 22%; that for `C[C@@H](N)[C@H]1CC[C@H](C(=O)Nc2ccncc2)CC1`, 102%. For the compound `COc1cc2oc3cc(OC)c(OC)c(CC=C(C)C)c3c(=O)c2c(OC)c1CC=C(C)C`, the cell viability is 104%.

Consider `O=c1cc(-c2ccccc2)oc2cc(O)c(O)c(O)c12`, for which the cell viability came out at 86%. The result for `CC1(C)C(O[C@@H]2OC[C@@H](O)[C@H](O)[C@H]2O)CC[C@]23CC24CC[C@]2(C)[C@@H]([C@@]5(C)CC[C@@H](C(C)(C)O)O5)[C@H](O)C[C@@]2(C)C4C[C@@H](O[C@@H]2O[C@H](CO)[C@@H](O)[C@H](O)[C@H]2O)C13` (some centres undefined) reads 91.9%; that for `CC(C)[C@@H]1CC[C@@H](C)C[C@H]1OC(=O)c1ccccc1`, 109%; that for `NC(=O)NCCC[C@H](N)C(=O)O`, 93.7%. As for `C=CCCCCCCCCCCCc1ccco1`, the cell viability amounted to 109%.

For `Nc1cc(C(F)(F)F)c(-c2cc(N3CCOCC3)nc(N3CCOCC3)n2)cn1`, the cell viability came out at 26.9%.

In the case of `COc1c(CC(=O)c2cc3c(cc2O)OC(C)(C)C(O)C3)ccc2c1C=CC(C)(C)O2` (centres undefined), the cell viability was 98%. The result for `N[C@@H](C(=O)O)[C@@H](O)[C@H](O)[C@H](O)CO` reads 106%. `CCNC(=O)CC[C@H](N)C(=O)O`: the cell viability was found to be 92.2%. The result for `Cc1cccc(Nc2nc(-c3ccncc3)cs2)c1` reads 98.9%; that for `Cc1ccc(NC(=O)c2ccc(CN3CCN(C)CC3)cc2)cc1Nc1nccc(-c2cccnc2)n1` [Imatinib Mesylate], 37.8%; that for `Cc1cn(-c2cc(NC(=O)c3ccc(C)c(Nc4nccc(-c5cccnc5)n4)c3)cc(C(F)(F)F)c2)cn1` [Nilotinib (AMN-107)], 50.6%. The result for `Cc1ccc(NC(=O)c2ccc(CN3CCN(C)CC3)cc2)cc1Nc1nc(-c2cccnc2)cs1` [Masitinib (AB1010)] reads 25.7%; that for `CO[C@H]1[C@H](O)[C@@H](O)[C@H](O)[C@H](O)[C@H]1O`, 95.8%. The result for `COc1ccc2c(=O)c(OC)c(-c3ccccc3)oc2c1` reads 89.8%; that for `COc1cc(-c2coc3cc(OC)c(OC)c(OC)c3c2=O)cc(OC)c1OC`, 96%.

In the case of `C=C1/C(=C\C=C2/CCC[C@]3(C)[C@@H]([C@H](C)/C=C/[C@H](C)C(C)C)CC[C@@H]23)C[C@@H](O)C[C@@H]1O` [Doxercalciferol (Hectorol)], the cell viability was 99.3%.

Regarding `CC(=O)NCCc1ccc(O)c(-c2c(O)c(O)c3c(c2O)C(=O)c2c(cc(O)c(C(=O)O)c2C(=O)O)C3=O)c1`, the cell viability worked out at 102%. In the case of `COc1cc(OC)c2c(=O)cc(-c3ccccc3)oc2c1`, the cell viability is 90.2%. Then `C/C1=C\CCC(=O)C2CC(C)(C)C2CC1` (centres undefined), with 93.3%. The result for `Cc1cc(O)c2c(c1O)C(=O)c1c(O)cc(C)c(O)c1C2=O` reads 94.1%. The result for `COc1c2ccoc2cc2oc(C)cc(=O)c12` reads 104%; that for `Cn1cnc2c(F)c(Nc3ccc(Br)cc3Cl)c(C(=O)NOCCO)cc21` [AZD6244 (Selumetinib)], 15.5%.

`C#CCCCCCCCCCCCC(O)CC(O)CO` (centres undefined): the cell viability stood at 55.1%.

With `CC1(C)C=Cc2cc3ccc(=O)oc3cc2O1`, the cell viability stood at 107%. The result for `CN(C)CC(=O)OC[C@@H](O)[C@@H](O)[C@H](O)[C@@H](O)C(=O)O` reads 108%. The result for `CNCc1ccc(-c2[nH]c3cc(F)cc4c3c2CCNC4=O)cc1` reads 89.1%.
